Inconclusive results are not listed. A call without a number means that no potency is given here. The source holds several records for some structures; these can differ, active in one and inactive in another. Calls of active or inactive are those of the source. The call rests on the fitted dose curve.
Tests used:
[1] = target: Acetylcholinesterase (Homo sapiens) (UniProt P22303); test: Acetylcholinesterase (AChE) small molecule antagonists: colormetric cell-based qHTS assay (AID 1347395); further: nearly all actives have a fitted effect of over 30% in size; further: potency means the concentration at half of the fitted maximal effect
Procedure, shortened: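 In this cell-based qHTS, attached SH-SY5Y cells were treated with test chemicals for 30 min, after which acetylthiocholine hydrolysis was followed by DTNB colour development over 90 min at 37 C.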

[2] = target: Acetylcholinesterase (Homo sapiens) (UniProt P22303); test: Acetylcholinesterase (AChE) small molecule antagonists: enzyme-based qHTS assay (AID 1347397); details: Potency: AChE enzyme activity inhibition; outcome: AChE enzyme activity inhibition; further: nearly all actives have a fitted effect of over 55% in size
Procedure, shortened: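 Recombinant human AChE (50 mU/mL) preincubated with compound 30 min at room temperature; acetylthiocholine plus DTNB then added, and thiocholine formation read colorimetrically after 10 min at room temperature. DMSO served as vehicle control.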

[3] = target: Acetylcholinesterase (Homo sapiens) (UniProt P22303); test: Acetylcholinesterase (AChE) small molecule antagonists: fluorescence cell-based qHTS assay (AID 1347398); details: Potency: AChE activity; outcome: AChE activity; further: nearly all actives have a fitted effect of over 50% in size; further: potency means the concentration at half of the fitted maximal effect
Procedure, shortened: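 SH-SY5Y cells (2000/well), attached overnight, incubated with compound 30 min at 37 C. Acetylthiocholine plus Thiolite Green then added for 40 min at room temperature. Thiocholine fluorescence (Ex/Em 490/520 nm) reports cellular AChE activity.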

[4] = target: Acetylcholinesterase (Homo sapiens) (UniProt P22303); test: Acetylcholinesterase (AChE) small molecule antagonists: enzyme-based qHTS assay with human liver microsomes (AID 1347399); details: Potency: qHTS inhibition; outcome: qHTS inhibition; further: nearly all actives have a fitted effect of over 60% in size
Procedure, shortened: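 Recombinant human AChE (50 mU/mL in the enzyme mix) and human liver microsomes (0.25 mg/mL final) were preincubated with compound and NADPH (0.25 mg/mL final) for 30 min at 37 C. Acetylthiocholine/DTNB was then added; thiocholine was read colorimetrically after 10 min at room temperature.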

Acetylcholinesterase (Homo sapiens), sequence (P22303 whole entry, looked up): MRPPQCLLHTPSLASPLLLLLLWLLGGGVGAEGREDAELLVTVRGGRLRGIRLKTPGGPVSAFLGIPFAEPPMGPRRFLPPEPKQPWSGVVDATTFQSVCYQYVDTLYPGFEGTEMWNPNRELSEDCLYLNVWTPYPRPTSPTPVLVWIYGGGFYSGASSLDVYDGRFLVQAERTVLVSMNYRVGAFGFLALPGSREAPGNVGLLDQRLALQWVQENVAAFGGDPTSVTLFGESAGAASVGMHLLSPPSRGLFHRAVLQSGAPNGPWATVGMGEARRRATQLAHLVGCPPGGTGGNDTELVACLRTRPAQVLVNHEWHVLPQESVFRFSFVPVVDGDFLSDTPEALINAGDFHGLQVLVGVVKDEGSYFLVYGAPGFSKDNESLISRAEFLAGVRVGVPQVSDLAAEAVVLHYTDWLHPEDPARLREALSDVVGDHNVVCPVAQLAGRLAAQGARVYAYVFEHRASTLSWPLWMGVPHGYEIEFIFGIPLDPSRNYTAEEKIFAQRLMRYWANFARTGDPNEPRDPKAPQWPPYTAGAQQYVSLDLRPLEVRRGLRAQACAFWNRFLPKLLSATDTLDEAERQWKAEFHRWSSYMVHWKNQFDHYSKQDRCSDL

Row | Compound | Potency [1] | Potency [2] | Potency [3] | Potency [4]
1 | CCCCCCC(C)(C)S | inactive | inactive | inactive | inactive
2 | Cn1c(=O)c2[nH]c(Br)nc2n(C)c1=O | inactive | inactive | inactive | inactive
3 | CCOc1nc(F)cc2nc(S(=O)(=O)Nc3c(Cl)cccc3C(=O)OC)nn12 | inactive | inactive | inactive | inactive
4 | CC(=O)Nc1ccc(C)cc1C | inactive | inactive | inactive | inactive
5 | N#C[C@@H]1CC(F)(F)CN1C(=O)CNC1CC2CCC(C1)N2c1ncccn1 (some centres undefined) | inactive | inactive | inactive | inactive
6 | CCOC(C)=O | inactive | inactive | inactive | inactive
7 | O=C1OCCO1 | inactive | inactive | inactive | inactive
8 | CC(=O)Nc1nnc(S(N)(=O)=O)s1 | inactive | inactive | inactive | inactive
9 | O=C(Cl)c1ccc(Cl)cc1Cl | inactive | inactive | inactive | inactive
10 | CCOCC(O)COc1ccc(NC(=O)CC[S+](C)C)cc1 (centres undefined) | inactive | inactive | inactive | inactive
11 | C/C=C(\C)C=O | inactive | inactive | inactive | inactive
12 | CN(C)CCCCl | inactive | inactive | inactive | inactive
13 | CCCCOC(=O)C(=O)OCCCC | inactive | inactive | inactive | inactive
14 | Cc1c(N(C)CS(=O)(=O)O)c(=O)n(-c2ccccc2)n1C | inactive | inactive | inactive | inactive
15 | COc1ccc(C)cc1[N+](=O)[O-] | inactive | inactive | inactive | inactive
16 | CN=C(N)NC(=O)Nc1c(C)cccc1C | inactive | inactive | inactive | inactive
17 | CN(C)C(=S)SC(=S)N(C)C | 56.4 µM (active) and inactive | inactive | 35.6 µM (active) and inactive | inactive
18 | CC1=CC[C@H](C(C)C)C=C1 | inactive | inactive | inactive | inactive
19 | Cc1ccccc1OCC1CO1 (centres undefined) | inactive | inactive | inactive | inactive
20 | COc1cc(C)c(Cc2cnc(N)nc2N)cc1OC | inactive | inactive | inactive | inactive
21 | CN(C(=O)CN(CCO)CC(=O)N(C)C(C)(C)Cc1ccccc1)C(C)(C)Cc1ccccc1 | inactive | inactive | inactive | inactive

Row | Compound | Potency [1] | Potency [2] | Potency [3] | Potency [4]
22 | CCn1ccnc1CC1COc2ccccc2O1 (centres undefined) | inactive | inactive | inactive | inactive
23 | ClCCOCCOCCCl | inactive | inactive | inactive | inactive
24 | Cc1cccc(O)c1C | inactive | inactive | inactive | inactive
25 | CC1OC1C1CCC2(C)OC2C1 (centres undefined) | inactive | inactive | inactive | inactive
26 | CCCc1nc2c(C)cc(-c3nc4ccccc4n3C)cc2n1Cc1ccc(-c2ccccc2C(=O)O)cc1 | inactive | inactive | inactive | inactive
27 | O=C(O)Cc1c(Cl)ccc(Cl)c1Cl | inactive | inactive | inactive | inactive
28 | C=C(C)C(=O)OCCCCCCOC(=O)C(=C)C | inactive | inactive | inactive | inactive
29 | CCC(C)CO (centres undefined) | inactive | inactive | inactive | inactive
30 | N[C@@H](Cc1c[nH]c2ccccc12)C(=O)O | inactive | inactive | inactive | inactive
31 | COc1ccc(N)c(C)c1 | inactive | inactive | inactive | inactive
32 | CCCCNc1c(C(=O)OCC)c(C)nc2c1cnn2CC | inactive | inactive | inactive | inactive
33 | Cc1ccccc1OCC(=O)O | inactive | inactive | inactive | inactive
34 | CC(=O)c1ccc(Cl)c(Cl)c1Cl | inactive | inactive | inactive | inactive
35 | Oc1ccc(/C=C/c2cc(O)cc(O)c2)cc1 | inactive | inactive | inactive | inactive
36 | O=C1CCCCC1C1CCCCC1 (centres undefined) | inactive | inactive | inactive | inactive
37 | COc1nc(C)nc(NC(=O)NS(=O)(=O)c2ccccc2OCCCl)n1 | inactive | inactive | inactive | inactive
38 | C[C@@H]1C[C@H]2O[C@@]3(O[C@@H]2C(C)(C)O)[C@H](O)[C@@]2(C)[C@@H]4CC[C@H]5C(C)(C)[C@@H](O[C@@H]6OC[C@@H](O)[C@H](O)[C@H]6O)CC[C@@]56C[C@@]46CC[C@]2(C)[C@@H]13 | inactive | inactive | inactive | inactive
39 | O=C(O)c1cccc(C(=O)O)c1 | inactive | inactive | inactive | inactive
40 | COc1ccccc1N1CCN(CCCCNC(=O)c2ccc(-c3ccc(C(C)=O)cc3)cc2)CC1 | inactive | inactive | inactive | inactive
41 | C=C1C(CCl)(CCl)C2(Cl)C(Cl)C(Cl)C1(Cl)C2(Cl)Cl (centres undefined) | inactive | inactive | inactive | inactive

Source: PubChem BioAssay (Tox21)
